# In PubChem BioAssay (NCATS):
# Results filed as inconclusive are left out. Where a call stands in place of a potency, no number is given. Active and inactive are the calls of the source. Unless noted, the call rests on the fitted dose curve.
# Tested on: not listed separately
# Assay: qHTS for Inhibitors of the Functional Ribonucleoprotein Complex (vRNP) of Lymphocytic Choriomeningitis Arenaviruses (LCMV): Viability assay - alamar blue signal for LCMV Primary Screen (AID 1347085; calls by dose curve; tested in HEK293 reporter line; further: nearly all actives have a fitted effect of over 80% in size)
# Details: alamar blue viability counter-screen, LCMV vRNP screen cells; series mostly up to 57.5 µM
row,Structure (SMILES),Potency
1,COC1C(O)C(C)OC(OC2CCC3(C=O)C(CCC4C3CCC3(C)C(C5=CC(=O)OC5)CCC43O)C2)C1O (stereo unspecified),inactive
2,C[C@]12CC[C@@H]3c4ccc(O)cc4CC[C@H]3[C@@H]1CC[C@@H]2O,inactive
3,Cn1cc(-c2ccncc2)c(-c2ccc(OCc3ccc4ccccc4n3)cc2)n1,inactive
4,O=c1c(-c2ccc(O)cc2)coc2cc(O)ccc12,inactive
5,C[C@]12CC[C@@H]3c4ccc(O)cc4CC[C@H]3[C@H]1[C@@H](O)[C@@H](O)[C@H]2O,inactive
6,COc1ccc(C2CC(c3ccccc3)=NN2c2ccc(S(N)(=O)=O)cc2)cc1 (stereo unspecified),inactive
7,CCS(=O)(=O)N1CC(CC#N)(n2cc(-c3ncnc4[nH]ccc34)cn2)C1,inactive
8,COc1cc2c(oc(=O)c3cc(C)cc(OC)c32)c2c(C3OC(C)C(O)C(C)(O)C3O)ccc(O)c12 (stereo unspecified),inactive
9,COc1cc2c(c(OC)c1OC)-c1ccc(OC)c(=O)cc1[C@@H](NC=O)CC2,inactive
10,NS(=O)(=O)c1ccc(Nc2nc(OCC3CCCCC3)c3[nH]cnc3n2)cc1,inactive
11,Nc1nc(F)nc2c1ncn2[C@@H]1O[C@H](COP(=O)(O)O)[C@@H](O)[C@H]1O,inactive
12,Nc1ncnc2c1nc(Cl)n2[C@@H]1O[C@H](CO)[C@@H](O)[C@@H]1O,inactive
13,COc1ccc(-c2oc3cc(OC)c(O)c(OC)c3c(=O)c2OC)cc1O,inactive
14,C=CCc1ccc(O)c(-c2ccc(O)c(CC=C)c2)c1,inactive
15,O=C1NC(=O)C(=Cc2ccc3nccnc3c2)S1,inactive
16,O=c1[nH]nc(OCCCc2ccc(Cl)cc2)c(NCc2cccnc2)c1Br,inactive
17,NC(=O)c1cccc2[nH]c(-c3ccc([C@H]4CCCN4)cc3F)nc12,inactive
18,CCn1c(C(=O)N(C2CC2)C2CC2)cc2c3c(ncn3C)c(Nc3cc(C)n(C)n3)nc21,inactive
19,COc1cc2c(cc1OC)[C@@H]1Cc3ccc(OC)c(OC)c3CN1CC2,inactive
20,N[C@H](CSC(c1ccccc1)(c1ccccc1)c1ccccc1)C(=O)O,inactive
21,Clc1cc(Cl)cc(CNc2ncncc2-c2ccc3c(c2)OCO3)c1,inactive
22,C=CC(=O)Nc1cccc(Sc2nc(Nc3ccc(N4CCN(C)CC4)cc3)ncc2Cl)c1,inactive
23,CC(C)n1cnc2c(NCCc3ccc(O)cc3)nc(-c3csc4ccccc34)nc21,inactive
24,COc1cc(C(C)C)c2c(c1)S(=O)(=O)N(COc1cc(=O)n3cccc(OCCN4CCCCC4)c3n1)C2=O,inactive
25,CN(C)CC[C@H](CSc1ccccc1)Nc1ccc(S(=O)(=O)NC(=O)c2ccc(N3CCN(Cc4ccccc4-c4ccc(Cl)cc4)CC3)cc2)cc1[N+](=O)[O-],inactive
26,Cn1c(=O)c(Oc2ccc(F)cc2F)cc2cnc(NC3CCOCC3)nc21,inactive

# Molecular target: Nucleoprotein (Lymphocytic choriomeningitis virus (strain Armstrong)) (UniProt P09992)
# Sequence (P09992 whole entry, looked up): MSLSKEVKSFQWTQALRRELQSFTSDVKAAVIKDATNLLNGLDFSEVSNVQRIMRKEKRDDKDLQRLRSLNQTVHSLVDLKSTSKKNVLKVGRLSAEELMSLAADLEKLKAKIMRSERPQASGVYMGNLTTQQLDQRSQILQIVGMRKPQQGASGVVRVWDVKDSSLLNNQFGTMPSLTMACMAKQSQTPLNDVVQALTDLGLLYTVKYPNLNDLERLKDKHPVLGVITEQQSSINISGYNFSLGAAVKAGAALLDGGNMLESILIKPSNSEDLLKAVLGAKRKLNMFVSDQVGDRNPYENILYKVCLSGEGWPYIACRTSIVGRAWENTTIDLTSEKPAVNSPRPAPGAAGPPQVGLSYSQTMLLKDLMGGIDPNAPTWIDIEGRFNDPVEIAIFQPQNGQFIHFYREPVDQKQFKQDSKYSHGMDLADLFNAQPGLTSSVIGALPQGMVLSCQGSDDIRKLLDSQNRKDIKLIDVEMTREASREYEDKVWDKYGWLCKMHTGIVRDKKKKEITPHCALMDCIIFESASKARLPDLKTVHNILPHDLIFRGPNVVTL
# Assay: qHTS for Inhibitors of the Functional Ribonucleoprotein Complex (vRNP) of Lymphocytic Choriomeningitis Arenaviruses (LCMV): LCMV Primary Screen - GLuc reporter signal (AID 1347086); further: nearly all actives have a fitted effect of over 70% in size; further: potency means the concentration at half of the fitted maximal effect
# Details: LCMV minigenome vRNP cell assay, Gaussia luciferase reporter; series mostly up to 57.5 µM
row,Structure (SMILES),Potency
1,CCN(CCO)CCCOc1ccc2c(Nc3cc(CC(=O)Nc4cccc(F)c4)[nH]n3)ncnc2c1,inactive
2,COc1cc2ncnc(Nc3cccc(Cl)c3)c2cc1OC,inactive
3,COC1=C2C[C@@H](C)C[C@H](OC)[C@@H](O)[C@@H](C)C=C(C)[C@H](OC(N)=O)[C@@H](OC)C=CC=C(C)C(=O)NC(=CC1=O)C2=O,15.3 µM (active)
4,O=C(O)C1(Cc2cccc(Nc3nccs3)n2)CCC(Oc2cccc(Cl)c2F)CC1 (stereo unspecified),inactive
5,COc1c(O)cc(O)c2c(=O)cc(-c3ccccc3)oc12,inactive
6,CN1CCN(c2cccc(Nc3nc4c(-c5ccc(S(C)(=O)=O)cc5)cccn4n3)c2)CC1,inactive
7,O=c1c(O)c(-c2ccccc2)oc2ccccc12,inactive
8,C[C@@H]1C(=O)O[C@H]2[C@H](O)[C@@]34[C@H]5CC(C(C)(C)C)[C@]36[C@H](OC(=O)[C@H]6O)O[C@]4(C(=O)O5)[C@@]12O (stereo partly specified),inactive
9,C=C1CCC2C(C)(C)[C@H](O)CC[C@@]2(C)[C@@H]1COc1cc(=O)oc2ccccc12 (stereo partly specified),inactive
10,Cc1cccc(Nc2nc(-c3ccncc3)cs2)c1,inactive
11,O=C(c1ccc(C=Cc2n[nH]c3ccccc23)cc1)N1CCNCC1,inactive
12,COc1cc(OC)c(NC(=O)Nc2cc(C)on2)cc1Cl,inactive
13,C=C1C(=O)O[C@H]2[C@H]1[C@H](OC(=O)/C(C)=C\C)C[C@]1(CO1)[C@@H]1[C@H](OC(C)=O)C=C(C)[C@]21O,inactive
14,CN(Cc1nc2c(N)nc(N)nc2[nH]c1=O)c1ccc(C(=O)NC(CCC(=O)O)C(=O)O)cc1 (stereo unspecified),inactive
15,COC1C(O)C(C)OC(OC2CCC3(C=O)C(CCC4C3CCC3(C)C(C5=CC(=O)OC5)CCC43O)C2)C1O (stereo unspecified),inactive
16,C[C@]12CC[C@@H]3c4ccc(O)cc4CC[C@H]3[C@@H]1CC[C@@H]2O,inactive
17,Cn1cc(-c2ccncc2)c(-c2ccc(OCc3ccc4ccccc4n3)cc2)n1,21.7 µM (active)
18,O=c1c(-c2ccc(O)cc2)coc2cc(O)ccc12,inactive
19,C[C@]12CC[C@@H]3c4ccc(O)cc4CC[C@H]3[C@H]1[C@@H](O)[C@@H](O)[C@H]2O,inactive
20,COc1ccc(C2CC(c3ccccc3)=NN2c2ccc(S(N)(=O)=O)cc2)cc1 (stereo unspecified),inactive

row,Structure (SMILES),Potency
1,CCS(=O)(=O)N1CC(CC#N)(n2cc(-c3ncnc4[nH]ccc34)cn2)C1,inactive
2,COc1cc2c(oc(=O)c3cc(C)cc(OC)c32)c2c(C3OC(C)C(O)C(C)(O)C3O)ccc(O)c12 (stereo unspecified),inactive
3,COc1cc2c(c(OC)c1OC)-c1ccc(OC)c(=O)cc1[C@@H](NC=O)CC2,inactive
4,NS(=O)(=O)c1ccc(Nc2nc(OCC3CCCCC3)c3[nH]cnc3n2)cc1,inactive
5,Nc1nc(F)nc2c1ncn2[C@@H]1O[C@H](COP(=O)(O)O)[C@@H](O)[C@H]1O,inactive
6,Nc1ncnc2c1nc(Cl)n2[C@@H]1O[C@H](CO)[C@@H](O)[C@@H]1O,inactive
7,COc1ccc(-c2oc3cc(OC)c(O)c(OC)c3c(=O)c2OC)cc1O,inactive
8,C=CCc1ccc(O)c(-c2ccc(O)c(CC=C)c2)c1,inactive
9,O=C1NC(=O)C(=Cc2ccc3nccnc3c2)S1,inactive
10,O=c1[nH]nc(OCCCc2ccc(Cl)cc2)c(NCc2cccnc2)c1Br,inactive
11,NC(=O)c1cccc2[nH]c(-c3ccc([C@H]4CCCN4)cc3F)nc12,inactive
12,CCn1c(C(=O)N(C2CC2)C2CC2)cc2c3c(ncn3C)c(Nc3cc(C)n(C)n3)nc21,inactive
13,COc1cc2c(cc1OC)[C@@H]1Cc3ccc(OC)c(OC)c3CN1CC2,inactive
14,N[C@H](CSC(c1ccccc1)(c1ccccc1)c1ccccc1)C(=O)O,inactive
15,Clc1cc(Cl)cc(CNc2ncncc2-c2ccc3c(c2)OCO3)c1,inactive
16,C=CC(=O)Nc1cccc(Sc2nc(Nc3ccc(N4CCN(C)CC4)cc3)ncc2Cl)c1,inactive
17,CC(C)n1cnc2c(NCCc3ccc(O)cc3)nc(-c3csc4ccccc34)nc21,inactive
18,COc1cc(C(C)C)c2c(c1)S(=O)(=O)N(COc1cc(=O)n3cccc(OCCN4CCCCC4)c3n1)C2=O,inactive
19,CN(C)CC[C@H](CSc1ccccc1)Nc1ccc(S(=O)(=O)NC(=O)c2ccc(N3CCN(Cc4ccccc4-c4ccc(Cl)cc4)CC3)cc2)cc1[N+](=O)[O-],inactive
20,Cn1c(=O)c(Oc2ccc(F)cc2F)cc2cnc(NC3CCOCC3)nc21,inactive
